According to PubChem BioAssay AID1508607 (The Scripps Research Institute Molecular Screening Center, 2020):
Hit rate of the full screen: of about 2,300 compounds, about 20 (0.9%) were called active. The sample as a whole holds a higher share of actives than the screen did. A number with no mark means an inactive call.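 Rule for the calls: active = mean percent activation across replicates above the counterscreen hit cutoff of 9.17%; inactive = the rest.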

These compounds were tested against Glucose-dependent insulinotropic receptor (Homo sapiens) (UniProt Q8TDV5) (assay: GPR119 activators in beta-arrestin cells, confirmation, counter-screen for GPR151 activator project, cell-based, PathHunter beta-arrestin, luminescence, set 2 (AID 1508607;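 note: 0% = median of sample wells and 100% = wells given EA reagent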)). Settings: 90 min, at 11.2 µM, stronger effect = higher value.
Sequence of Glucose-dependent insulinotropic receptor (Homo sapiens) (Q8TDV5 whole entry, looked up): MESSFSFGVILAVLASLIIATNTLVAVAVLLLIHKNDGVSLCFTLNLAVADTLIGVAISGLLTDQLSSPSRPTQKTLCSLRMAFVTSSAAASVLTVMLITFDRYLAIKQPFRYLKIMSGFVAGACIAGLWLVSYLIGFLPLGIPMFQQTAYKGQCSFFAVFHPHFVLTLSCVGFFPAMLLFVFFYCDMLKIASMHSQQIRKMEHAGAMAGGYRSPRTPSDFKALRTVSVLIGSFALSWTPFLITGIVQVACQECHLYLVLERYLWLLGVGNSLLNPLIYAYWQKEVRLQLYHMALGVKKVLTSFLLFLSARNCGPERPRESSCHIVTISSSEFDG
For `Cc1cc2oc3c(c(=O)c2cc1C)C(c1ccc(O)cc1)N(CCCN1CCOCC1)C3=O` (stereo unspecified), the activation was 2.08%.
`CCCn1cc(SCC(=O)Nc2ccc(OC)cc2OC)c2ccccc21` was tested, and the activation was 4.73%.
`CCOC(=O)c1cnc2c(OC)cccc2c1N1CCN(CC)CC1` was tested, and the activation was -1.9%.
`O=C(c1ccccc1)N1N=C(c2ccccc2)CC1(O)C(F)(F)C(F)(F)F` (stereo unspecified) gave an activation of 4.17%.
In the case of `Cc1c(Cl)cccc1NS(=O)(=O)c1c(C(C)C)cc(C(C)C)cc1C(C)C`, the activation is reported as 9.78% (active).
In the case of `COc1ccc(N2CCN(C(=O)c3ccc(SCc4ccccc4F)c([N+](=O)[O-])c3)CC2)cc1`, the activation is reported as 0.52%.
With `C(=N\Nc1nnnn1-c1cccc2ccccc12)/c1ccc2c(c1)OCO2` the activation was 3.7%.
In the case of `O=C1N[C@H](Cc2ccc(O)cc2)C(=O)N2CCN(Cc3cnn(-c4cccc(Cl)c4)c3)C[C@H]12`, the activation is reported as 3.76%.
`CCc1ccccc1NC(=O)Cn1nnc(C(=O)OC)c1C(=O)OC` showed an activation of 3.17%.
For `COc1ccc(S(=O)(=O)CCC(=O)N2CCc3ccccc32)cc1`, the activation was 1.93%.
Work on `CN(C)c1ncc(/C=C2/C(=O)NC(=S)N(c3ccccc3F)C2=O)cn1` yielded an activation of 0.14%.
In the case of `COc1ccc(Cn2c(C)c(C)n3c4c(=O)n(CCCO)c(=O)n(C)c4nc23)cc1`, the activation is reported as 1.31%.
In the case of `CCC(Sc1nc(NC2CCCCC2)c2ccccc2n1)C(=O)Nc1ccc2c(c1)OCO2` (stereo unspecified), the activation is reported as 0.68%.
`CCC(C)OC(=O)C1=C(C)NC(=O)NC1c1cc(Br)ccc1OC` (stereo unspecified) showed an activation of 1.91%.
Work on `O=C(CSc1ccc2nnc(-c3ccncc3)n2n1)Nc1ccc(C(F)(F)F)cc1` yielded an activation of -0.42%.
For `CCC(C)NC(=O)c1cc2c(=O)oc3ccccc3c2s1` (stereo unspecified), the activation was 4.04%.
With `COc1cccc(C(=O)Nc2ccc(-n3nncc3-c3ccc(OC)c(OC)c3)cc2)c1` the activation was 5.22%.
`CCN(CC)c1cc(C)c2ccccc2n1` gave an activation of 1.75%.
`O=[N+]([O-])c1c(Cl)cc(O)c2c1C1C=CCC1C(c1ccc(Cl)cc1Cl)N2` (stereo unspecified) showed an activation of 5.29%.
`Cc1ccc(S(=O)(=O)N2CCCC2CNC(=O)C(=O)NC2CCCC2)cc1` (stereo unspecified) showed an activation of -1.44%.
Compound `CCC(=O)N1CCc2cc(S(=O)(=O)NCCN(CC)c3ccccc3)ccc21` has an activation of -1.16%.
`CCOc1cc(/C=C2/C(=N)N3OC(C)=CC3=NC2=O)ccc1OCc1ccc2c(c1)OCO2` gave an activation of 2.7%.
For `CCN1CCC(N(Cc2ccc(F)cc2)C(=O)Nc2ccccc2F)CC1`, the activation was -1.27%.
Work on `O=C(C1CCCN1S(=O)(=O)c1ccc(Cl)cc1)N1CCOCC1` (stereo unspecified) yielded an activation of 2.3%.
`O=C1[C@H]2[C@H]3[C@H](O)[C@H](O)C/C(=N\OCc4ccccc4)[C@H]3CC[C@H]2C(=O)N1C1CCCCC1` showed an activation of -1.69%.
For `Cc1ccc2c(c1)NC(C)(C)c1sn(-c3ccc(C(C)C)cc3)c(=S)c1-2`, the activation was 1.46%.
In the case of `Cc1c(C(=O)NCCC2CCCN2C)sc2ncnc(NCc3ccco3)c12` (stereo unspecified), the activation is reported as 3.32%.
Work on `Nc1ncc(Br)cc1S(=O)(=O)Nc1cc(F)ccc1F` yielded an activation of -0.83%.
Work on `Cn1c(SCc2ccc(F)cc2)nc2ccc(C(=O)N3CCC(C(N)=O)CC3)cc21` yielded an activation of 0.07%.
For `CCOC(=O)C1CCCN(c2c(Nc3cccc(C)c3)c(=O)c2=O)C1` (stereo unspecified), the activation was -2.19%.
`O=C(NCCSCc1ccccc1)c1ccc[nH]c1=S` was tested, and the activation was 2.53%.
In the case of `CC(=O)N1CCC(N(C(=S)Nc2cccc(Cl)c2C)C(C)C)CC1`, the activation is reported as -0.07%.
With `COCCNC(=O)c1cccc(OC2CCN(Cc3cc4ccccc4o3)CC2)c1` the activation was 0.69%.
With `COc1ccc(N(C(=O)C(C)Oc2ccccc2)C2C=CS(=O)(=O)C2)c(OC)c1` (stereo unspecified) the activation was -0.94%.
In the case of `CCNC(=O)C(=O)Nc1ccc(OC)cc1`, the activation is reported as -1.66%.
`Cc1nccc2[nH]c(=O)c(C(=O)NC3CCN(Cc4ccccc4)CC3)cc12` was tested, and the activation was 0.02%.
`CCOc1ccc(S(=O)(=O)N(CC(=O)NCCSc2ccccc2)c2ccccc2)cc1` showed an activation of -2.47%.
In the case of `CC(C)c1ccc(N=c2c([N+](=O)[O-])nn(-c3ccccc3)n2O)cc1`, the activation is reported as 5.25%.
For `CC1CC(C)CN(C(=O)Cn2cc(C=O)c3ccccc32)C1` (stereo unspecified), the activation was 0.05%.
In the case of `CCOC(=O)N1CCN(C(=O)c2ccc3c(c2)NC(=O)C(CSCc2cc(C)ccc2C)N3)CC1` (stereo unspecified), the activation is reported as 2.54%.
In the case of `COC(=O)CN1C(=O)S/C(=C/c2ccco2)C1=O`, the activation is reported as 3.06%.
Compound `C=CCOC(=O)c1[nH]c2c(c1C)C(=O)C(C(=O)OC)C(C)C2` (stereo unspecified) has an activation of 2.72%.
Work on `Cc1c(NC(=O)c2cc(F)cc(F)c2)c(=O)n(-c2ccccc2)n1C` yielded an activation of -3.89%.
In the case of `Cc1ccc(S(=O)(=O)N2CCN3C(=O)[C@H](Cc4ccc(Cl)cc4)NC(=O)[C@H]3C2)cc1`, the activation is reported as 1.14%.
Compound `Cc1n[nH]c(C)c1S(=O)(=O)NCc1ccc(F)cc1` has an activation of -0.09%.
`C=CCN1C(=O)/C(=C2\SC(N3CCCCC3)=NC2=O)c2cc(Br)ccc21` was tested, and the activation was 2.45%.
Compound `CC1CC(C)(C)NC(=S)N1CC(=O)N1CCN(Cc2ccc3c(c2)OCO3)CC1` (stereo unspecified) has an activation of -1.14%.
`COc1ccc(C(=O)N/N=C/c2ccc(O)cc2O)cc1OC` was tested, and the activation was 1.94%.
`COc1cc2[nH]c(=O)n(CCC(=O)N3CCC(N4CCCCC4)CC3)c(=O)c2cc1OC` showed an activation of -2.11%.
`O=C(CC(c1ccccc1)c1ccccc1)N1CCN(c2cccc(Cl)c2)CC1` was tested, and the activation was -2.36%.
For `COc1ccc(CCNc2ccnc(Nc3ccc(-n4ccnc4)cc3)n2)cc1`, the activation was 12.4% (active).
For `CC(=O)c1c(C)[nH]c(C(=O)N2CCN(c3ncccn3)CC2)c1C`, the activation was -3.09%.
With `CCN(CC)c1ccc2cc(-c3nnc(NCc4ccc(F)cc4)s3)c(=O)oc2c1` the activation was 0.77%.
With `Cc1ccccc1-n1cc(-c2ccccc2)[nH]c1=S` the activation was -4.28%.
With `CCn1cnc2sc(C(=O)Nc3ccc(Cl)c(Cl)c3)c(C)c2c1=O` the activation was 0.88%.
In the case of `O=C(CCc1nnc2n(Cc3ccccc3)c(=O)c3ccccc3n12)NCCN1CCCC1`, the activation is reported as -0.83%.
In the case of `COc1ccc2nc(N3CCCC(C(=O)NCCCOC(C)C)C3)sc2c1` (stereo unspecified), the activation is reported as 0.71%.
Compound `O=C(CNc1ccccc1)N/N=C/c1cccc(Oc2ccccc2)c1` has an activation of -3.18%.
`O=C(O)c1cc([N+](=O)[O-])ccc1C(=O)Nc1cccc2ccccc12` showed an activation of -0.79%.
Work on `O=C(/C=C/c1ccccn1)NCCN1Cc2ccccc2OC(c2ccccc2)C1` (stereo unspecified) yielded an activation of 1.44%.
With `O=C(NCCCN1CCOCC1)/C(=C/c1ccc(-c2cccc(C(F)(F)F)c2)o1)NC(=O)c1ccc(Cl)cc1` the activation was 9.32% (active).
`CCc1nnc(NC(=O)CSc2nc3cccnc3n2Cc2ccccc2)s1` was tested, and the activation was 0.71%.
In the case of `OC(COc1ccc(CNCCc2cscn2)cc1)CN1CCc2ccccc2C1` (stereo unspecified), the activation is reported as 3.64%.
With `C=CCOc1ccc(/C=C2\NC(=S)N(c3ccc(OC)cc3)C2=O)cc1` the activation was 1.06%.
In the case of `CC(C)c1onc(C(=O)Nc2cc(Cl)ccc2O)c1[N+](=O)[O-]`, the activation is reported as -3.34%.
`CCC(C)NC(=O)c1cc(=O)[nH]c2ccc(Br)cc12` (stereo unspecified) was tested, and the activation was 47.8% (active).
With `COc1ccc(-c2noc(CC(=O)NCCN3CCOCC3)n2)cc1` the activation was 0.07%.
In the case of `Cc1cc2c(cc1C)C(c1cc([N+](=O)[O-])ccc1Cl)CC(=O)N2` (stereo unspecified), the activation is reported as 0.43%.
`CC1CCN(Cc2nnnn2CC(=O)NCC2CCCO2)CC1` (stereo unspecified) gave an activation of 4.51%.
`CCCCNC(=O)c1ccc(C)c(N2CCCC2=O)c1` showed an activation of 0.14%.
With `CC(=O)c1ccc(NCN2C(=O)C3CC=C(Cl)CC3C2=O)cc1` (stereo unspecified) the activation was 2.21%.
With `CCOC(=O)c1nc(NCc2ccccc2)c2ccccc2n1` the activation was 2.75%.
`CC(C)(C)NC(=O)C1CCN(S(=O)(=O)c2ccc(Br)s2)CC1` gave an activation of 3.94%.
`O=C(Nc1cc(Cl)ccc1Cl)c1ccccc1O` was tested, and the activation was -0.02%.
For `CCn1c(=O)c2cc(C(=O)Nc3ccsc3C(=O)OC)sc2c2ccccc21`, the activation was -1.75%.
Compound `COc1cc(/C=C2/C(=N)N3OC(C)=CC3=NC2=O)ccc1OCCOc1ccc(C)cc1` has an activation of 2.89%.
Work on `CCOc1ccc(-c2nc(CSCC(=O)NCC3CCCO3)c(C)o2)cc1` (stereo unspecified) yielded an activation of 0.12%.
Compound `COc1ccc(-c2cc(-c3ccccc3)c(C#N)c(SC3CCCCC3O)n2)cc1` (stereo unspecified) has an activation of 4.49%.
Compound `CN(C)c1ccc(/C=C(\C#N)C(N)=C(C#N)C#N)cc1` has an activation of 4.1%.
Work on `O=C(O/C(=C/c1nc2ccccc2n1Cc1cccc2ccccc12)c1ccc(Cl)cc1)c1ccc(Cl)cc1` yielded an activation of -1.84%.
`Cc1ccc(/C=N/NC(=O)c2ccc(O)cc2O)cc1` showed an activation of -2.17%.
`CC(C)c1ccc(Cn2ccc3c4c(N)nc(NC5CC5)nc4ccc32)cc1` was tested, and the activation was 51.2% (active).
In the case of `COc1ccc(-c2nnc3sc(NC(=O)C(C)C)nn23)cc1`, the activation is reported as -0.23%.
`COc1ccc(C(=O)NCC2(c3ccccc3)CCCC2)cc1[N+](=O)[O-]` gave an activation of -1.92%.
For `COCCCNC(=O)/C(=C\c1ccco1)NC(=O)c1ccc(C)cc1`, the activation was -2.09%.
`Clc1nc(NCc2ccccc2)c2ncn(-c3ccccc3)c2n1` gave an activation of -3.84%.
Work on `CCC(C)NC(=O)c1ccc(-n2c(=S)[nH]c3ccccc3c2=O)cc1` (stereo unspecified) yielded an activation of 0%.
`CC(=O)c1c(C)oc2c1c1c(c3ccccc32)OCN(C2CCCC2)C1` showed an activation of 2.76%.
`N#CCCN1CCN(c2ccc(F)cc2[N+](=O)[O-])CC1` gave an activation of 3.88%.
Work on `COCC1CCN(c2nc3nonc3nc2NC2CCCC2)CC1` yielded an activation of 2.9%.
For `CC(C)CC(NC(=O)C(C)NC(=O)CNC(=O)C(NC=O)C(C)C)C(=O)NC(C)C(=O)NC(C(=O)NC(C(=O)NC(C(=O)NC(Cc1c[nH]c2ccccc12)C(=O)NC(CC(C)C)C(=O)NC(Cc1c[nH]c2ccccc12)C(=O)NC(CC(C)C)C(=O)NC(Cc1c[nH]c2ccccc12)C(=O)NC(CC(C)C)C(=O)NC(Cc1c[nH]c2ccccc12)C(=O)NCCO)C(C)C)C(C)C)C(C)C` (stereo unspecified), the activation was 39.2% (active).
